Source: PubChem
Pol kappa inh-1: DNA polymerase kappa (human) inhibition | actives 0.53% (n = 400,000) | purified Pol kappa, fluorescent DNA synthesis assay, 10 min | AID 588579 | Potency, µM (highest dose often 107 µM), for inactives: at the top dose activity, negative = inhibition, most hits filed as inhibitors | Q9UBT6; also: % is scaled to controls: 0 for no effect and ±100 for the full control effect
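Kinetic fluorescence screen: compound preincubated 15 min RT with 10 nM enzyme; 50 nM substrate (final) initiates; reads at 0/10 min.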
FEN1 inh-1: blocks human flap endonuclease 1. Potency, µM (highest dose often 114 µM), inactives show top-dose activity change, negative = inhibition, most hits filed as inhibitors. AID 588795. P39748. Recombinant FEN1 flap cleavage, fluorescence, 15 min. actives 0.35% (n = 390,000); also: % is scaled to controls: 0 for no effect and ±100 for the full control effect; nearly all actives have a fitted effect of over 65% in size
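Potency values derive from four-parameter Hill fits of normalized qHTS data. The reaction used 10 nM FEN1 preincubated 15 min at room temperature with compound, then 50 nM DNA substrate, read at 0 and 15 min.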
Pol eta inh-1: DNA polymerase eta (human) inhibition; Q9Y253; recombinant Pol eta, fluorescent DNA replication assay; Potency, µM (highest dose often 114 µM), for the others: at the top dose activity change, negative = inhibition, hits mostly inhibitors; actives 1.2% (n = 390,000); also: % is scaled to controls: 0 for no effect and ±100 for the full control effect
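Fluorescent replication assay: 50 nM final substrate added after a 15 min room-temperature compound preincubation with 10 nM enzyme. Signal taken at 0 min and again at 10 min.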
Pol beta inh: inhibitors of human DNA polymerase beta; AID 485314; actives 1.3% (n = 340,000); Pol beta primer extension/strand displacement, fluorescence kinetic; Potency, µM (doses to about 114 µM), without a hit: at the highest dose activity change, negative = inhibition, actives largely listed as inhibitors; P06746; also: % is scaled to controls: 0 for no effect and ±100 for the full control effect
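Reaction started by 50 nM substrate onto compound-treated Pol beta (10 nM, 15 min preincubation, room temperature); plates read at 0 min and 10 min. Normalized concentration-effect data fitted by four-parameter Hill equation.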
POLI inh: inhibitors of human DNA polymerase iota. Potency, µM (titrated, usually from 115 µM), without a hit: at the highest dose activity, negative = inhibition, hits mostly inhibitors. Pol iota fluorescent replication assay, 10 min. Q9UNA4. actives 1% (n = 390,000). AID 588590
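Pol iota at 10 nM preincubated 15 min with compounds at room temperature; reaction started with fluorescent substrate, 50 nM final. Fluorescence read kinetically at 0 and 10 min; buffer-only wells as negative control.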
WRN helicase inh: inhibitors of human WRN helicase; actives 0.46% (n = 360,000); WRN helicase unwinding, fluorescent forked duplex, kinetic; Potency, µM (highest dose often 114 µM), without a hit: at the top dose activity change, negative = inhibition, usual class: inhibitors; AID 651768; also: % is scaled to controls: 0 for no effect and ±100 for the full control effect; nearly all actives have a fitted effect of over 55% in size
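Primary qHTS, 1536-well format. 20 nM WRN + compound, 15 min RT; start with 100 nM forked fluorophore/quencher duplex, 2 mM ATP (final); kinetic read ex 525/em 598 nm.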
PGK validate: blocks T. brucei phosphoglycerate kinase. TbPGK coupled GAPDH assay, Kinase-Glo luminescence. actives 79% (n = 500). shares compounds with Pol kappa inh-1. AID 686980. Potency, µM (top dose mostly 57.5 µM), without a hit: at the top dose activity change, negative = inhibition, most hits filed as inhibitors; also: % is scaled to controls: 0 for no effect and ±100 for the full control effect; nearly all actives have a fitted effect of over 65% in size
Target sequence (P07378 whole entry, looked up): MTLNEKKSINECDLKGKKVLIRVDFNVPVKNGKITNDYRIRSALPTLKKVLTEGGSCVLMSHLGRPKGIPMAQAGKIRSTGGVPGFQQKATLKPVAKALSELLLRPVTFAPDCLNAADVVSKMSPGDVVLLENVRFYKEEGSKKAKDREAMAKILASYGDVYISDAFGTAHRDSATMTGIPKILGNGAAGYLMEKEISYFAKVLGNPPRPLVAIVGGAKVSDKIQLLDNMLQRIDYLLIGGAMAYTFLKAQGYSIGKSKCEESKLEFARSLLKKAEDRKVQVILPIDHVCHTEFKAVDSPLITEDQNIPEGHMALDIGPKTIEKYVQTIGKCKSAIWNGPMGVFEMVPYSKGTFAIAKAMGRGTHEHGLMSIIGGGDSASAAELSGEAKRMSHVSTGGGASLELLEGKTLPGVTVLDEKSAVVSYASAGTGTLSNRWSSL
POLI cherry-pick: Human Pol iota inhibitor confirmatory assay | Potency, µM, usual class: inhibitors | actives 77% (n = 1,500) | AID 720496 | shares compounds with Pol kappa inh-1 | Pol iota primer extension, TAMRA/BHQ fluorescence
Pol kappa inh-2: Pol kappa (human) inhibition, cherry-pick confirmation. shares compounds with Pol eta inh-1. purified Pol-kappa, fluorescent strand-displacement substrate. Potency, µM, hits mostly inhibitors. actives 76% (n = 920). AID 720501
Pol eta inh-2: confirmation of human DNA polymerase eta inhibitors; Potency, µM, most hits filed as inhibitors; shares compounds with Pol eta inh-1; actives 64% (n = 2,600); AID 720502; Pol eta primer extension, TAMRA/BHQ fluorescence, 10 min
FEN1 inh-2: FEN1 inhibition, cherry-pick retest. shares compounds with FEN1 inh-1. FEN1 flap cleavage, TAMRA/BHQ2 fluorogenic DNA substrate. Potency, µM, actives largely listed as inhibitors. actives 79% (n = 880); also: nearly all actives have a fitted effect of over 60% in size
* marks the source's active call; other numbers are inactive results; ? = inconclusive; · = no result shown; [ ] = remark or other dose. Only some compounds are listed: those with a hit (about 2.4% of all), similar ones and a draw of the others. Calls follow the shape of the dose curve; as a rule, active = well fitted curve in the direction sought with a large enough effect; inconclusive = small, poorly fitted or top-dose-only effect, or another doubt; inactive = no such curve, though single readings can be large; an effect the other way counts as inactive or inconclusive. Potency is read from the fitted curve at half-maximal effect.

SMILES | Pol kappa inh-1 | FEN1 inh-1 | Pol eta inh-1 | Pol beta inh | POLI inh | WRN helicase inh | POLI cherry-pick | Pol eta inh-2 | FEN1 inh-2 | others
O=C(Nc1ccc(-c2nc3ncccc3o2)cc1)c1ccc([N+](=O)[O-])o1 | -9% | 10% | 11µM* | 50µM* | ? | -2%[11.6 µM] | 75* | 76* | ·
N#C/C(=C\c1ccc(OCc2ccc(F)cc2)cc1)C(=O)Nc1cccc(C(=O)O)c1 | ? | ? | 40µM* | ? | ? | ? | ? | ? | ? | Pol kappa inh-2=42*
CCCCCCC(=O)N(O)C1CC(=O)N(c2ccc(Br)cc2)C1=O (stereo not drawn) | -2% | -6% | -9% | 0% | 1% | 0% | · | · | ·
COc1cc(OC)cc(N2C(=O)N(Cc3ccc(C(C)(C)C)cc3)c3ccccc3S2(=O)=O)c1 | -3%[60.1 µM] | -15% | -7% | 23% | -2% | · | · | · | ·
O=C1COc2ccc(C(=O)COC(=O)/C=C/c3ccc(Br)o3)cc2N1 | 18µM* | ? | 1.6µM* | · | 20µM* | 35µM* | 21* | 67* | ?
Cc1c(Cl)cccc1NS(=O)(=O)c1ccc2c(c1)C1C=CCC1C(c1ccc(C(=O)O)cc1)N2 (stereo not drawn) | 2.8µM* | 25µM* | 2µM* | 22µM* | ? | 32µM* | 38* | 6.7* | 60*
O=C(/C=C/c1ccc([N+](=O)[O-])cc1)c1ccco1 | -1% | 23% | 4% | 1% | ? | -10% | · | · | ·
Cn1c(SCC(=O)Nc2nncs2)nnc1C1CC1 | ? | -24% | 22µM* | 6.3µM* | ? | ? | 38* | 30* | ·
CN(N=O)c1ccc(/C=C/c2ccnc3ccccc23)cc1 | -3% | -4% | · | · | ? | · | · | · | ·
COc1ccc(-c2nn(C)c3sc(C(=O)N4CCN(c5cccc(C)c5C)CC4)cc23)cc1OC | -3% | 19% | -11% | 18% | 20% | · | · | · | ·
COc1ccccc1N1CCN(S(=O)(=O)c2ccc(-n3cnnn3)c(C)c2)CC1 | -5% | -9% | -20% | -19% | 5% | -14% | · | · | ·
O=C(O)CN1C(=O)/C(=C\c2cc(Br)ccc2OCc2ccccc2F)SC1=S | -14% | ? | ? | ? | -25% | 2%[11.6 µM] | · | ? | ·
COc1ccc(C(C[N+](=O)[O-])c2c(C)cc3ccccn23)cc1 (stereo not drawn) | -2% | -14% | 7% | 19% | 51% | -32% | · | · | ·
C(=C\c1ccnc2ccccc12)/c1ccc(-[n+]2cc[n+](-c3ccc(/C=C/c4ccnc5ccccc45)cc3)cc2)cc1 | -11% | 0% | · | · | 7% | · | · | · | ·
O=c1oc2ccccc2c2oc3cc(O)c(O)cc3c12 | 5µM* | 45µM* | 4.5µM* | -111% | 3.2µM* | 45µM* | 21* | 21* | · | Pol kappa inh-2=67*
O=C(O)CCNc1cc(N2CCN(C(=O)c3ccco3)CC2)c2noc3c2c1C(=O)c1ccccc1-3 | 13µM* | 32µM* | 3.2µM* | 18µM* | ? | 18µM* | 17* | 6.7* | 30* | PGK validate=21µM*;Pol kappa inh-2=?
O=C(O)C(c1ccccc1)N1C(=O)/C(=C\c2ccc(-c3ccc(Br)cc3)o2)SC1=S (stereo not drawn) | ? | 20µM* | ? | ? | 11µM* | ? | 42* | 27* | 76*
Nc1nc2c(s1)COc1ccccc1-2 | 15% | -3% | -7% | -2% | 48% | 6% | · | · | ·
O=C1CCC(=O)N1c1ccc(-c2nc3sc4c(c3c(=O)o2)CCC4)cc1 | -3% | -2% | -3% | 0% | 15% | -2% | · | · | ·
C[C@H]1c2cccc(O)c2C(=O)C2C(=O)C3(O)C(=O)C(C(N)=O)C(=O)[C@@H](N(C)C)[C@@H]3[C@@H](O)[C@@H]21 (stereo partly drawn) | -16% | ? | -10% | · | ? | 9% | · | · | ·
O=C(N/N=C/c1ccc(-c2ccc(Cl)c(C(=O)O)c2)o1)c1cc2c(ccc3ccccc32)o1 | 32µM* | 40µM* | 11µM* | ? | 18µM* | 20µM* | 75* | 19* | 21*
CN1/C(=C\C=C2/SC(=S)NC2=O)C(C)(C)c2ccccc21 | 45µM* | ? | 79µM* | 22µM* | 28µM* | 28µM* | 75* | 76* | 67* | Pol kappa inh-2=38*
COC(=O)Cc1c(C)c2ccc3c(c2oc1=O)CN(Cc1ccccc1OC)CO3 | 20% | -4% | -12% | 7% | 14% | · | · | · | ·
Nc1nc(N2CCN(C(=O)c3ccco3)CC2)nc2ccc(Br)cc12 | -1% | -35% | -22% | -10% | 0% | -5% | · | · | · | PGK validate=?
CC(CCc1ccc(O)cc1)N1CCC(Oc2ccc(C(=O)N3CCCC3)cc2)CC1 (stereo not drawn) | -1% | -4% | 4% | ? | 20% | -3% | · | · | ·
COc1ccccc1O | 14% | 1% | -6% | -2% | -19% | 6% | · | · | ·
CCc1ccc(C2c3c(-c4ccccc4O)n[nH]c3C(=O)N2Cc2cccnc2)cc1 (stereo not drawn) | -11% | -5% | -24% | -1% | 28% | · | · | · | ·
COc1ccc(S(=O)(=O)Nc2cc(SCC(=O)O)c(O)c3ccccc23)cc1 | -17% | ? | 7.9µM* | ? | 4µM* | 79µM* | ? | ? | 67*
